Measured values from the supplement of paper PMC11732987, “Enantioselective OTUD7B fragment discovery through chemoproteomics screening and high-throughput optimisation” (Communications Chemistry, 2025).

How the values were obtained:
Experiment in all cases: log2 ratio of Biotin-Ahx-Ub-VS probe labelling (fragment/DMSO); higher = less target engagement (more negative = stronger competition), active = hit call of the paper (q ≤ 0.05, log2 ratio ≤ -1)
Conditions in all cases: compound concentration: 200 uM; treatment time: 3 h
USP42 = molecular target: T1, USP42 (UniProt Q9H9J4)
T1 sequence (whole entry): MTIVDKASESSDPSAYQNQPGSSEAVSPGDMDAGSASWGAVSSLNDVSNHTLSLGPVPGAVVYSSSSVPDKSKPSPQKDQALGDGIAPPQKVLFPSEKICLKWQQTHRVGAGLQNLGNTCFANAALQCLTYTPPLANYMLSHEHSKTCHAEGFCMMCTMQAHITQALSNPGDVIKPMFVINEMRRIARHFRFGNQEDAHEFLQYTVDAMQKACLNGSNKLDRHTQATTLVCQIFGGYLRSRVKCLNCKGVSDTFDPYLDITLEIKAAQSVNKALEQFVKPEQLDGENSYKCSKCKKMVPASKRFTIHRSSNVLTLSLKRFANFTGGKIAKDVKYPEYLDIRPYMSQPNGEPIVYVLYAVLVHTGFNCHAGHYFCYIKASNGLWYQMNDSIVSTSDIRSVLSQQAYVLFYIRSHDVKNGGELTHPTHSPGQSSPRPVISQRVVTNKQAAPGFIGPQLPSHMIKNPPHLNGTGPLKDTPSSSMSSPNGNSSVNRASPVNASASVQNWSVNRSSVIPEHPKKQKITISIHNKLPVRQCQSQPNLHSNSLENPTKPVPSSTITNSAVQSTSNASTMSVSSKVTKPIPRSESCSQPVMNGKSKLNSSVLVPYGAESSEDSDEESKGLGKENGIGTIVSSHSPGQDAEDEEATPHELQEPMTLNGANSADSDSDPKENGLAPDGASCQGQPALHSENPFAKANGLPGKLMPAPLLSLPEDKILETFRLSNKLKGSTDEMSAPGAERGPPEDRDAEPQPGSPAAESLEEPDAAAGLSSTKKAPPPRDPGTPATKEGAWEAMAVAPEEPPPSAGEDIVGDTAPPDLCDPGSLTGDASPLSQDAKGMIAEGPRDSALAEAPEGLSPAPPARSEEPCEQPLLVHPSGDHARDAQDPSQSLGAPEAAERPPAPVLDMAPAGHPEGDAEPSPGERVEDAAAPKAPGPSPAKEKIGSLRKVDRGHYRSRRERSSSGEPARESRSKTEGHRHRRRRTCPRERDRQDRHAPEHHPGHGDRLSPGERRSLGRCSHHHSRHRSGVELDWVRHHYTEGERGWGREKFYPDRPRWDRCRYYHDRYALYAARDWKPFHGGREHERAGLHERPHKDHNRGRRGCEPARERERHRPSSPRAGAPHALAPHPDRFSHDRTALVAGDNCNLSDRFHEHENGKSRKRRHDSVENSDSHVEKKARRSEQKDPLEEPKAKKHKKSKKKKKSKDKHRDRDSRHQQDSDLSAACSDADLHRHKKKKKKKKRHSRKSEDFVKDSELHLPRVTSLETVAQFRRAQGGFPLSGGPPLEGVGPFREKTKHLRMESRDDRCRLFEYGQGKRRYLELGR
Method in brief: (§1)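 HEK293T lysate (495 µg per sample, in Tris/CHAPS/IGEPAL buffer with protease inhibitors) was treated in triplicate with fragment at 200 µM or with DMSO for 3 h. It was then treated with Biotin-Ahx-Ub-VS (0.5 µM final) for 1 h. Labelled DUBs were NeutrAvidin-enriched, digested with LysC and trypsin, and run by diaPASEF LC-MS/MS. Spectronaut label-free quantities were global-median-normalised. Values are average log2 ratios fragment/DMSO by unpaired t-test, using proteins with ≥2 unique peptides.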

USP46 = USP46 (UniProt P62068)
USP46, sequence (P62068 whole entry): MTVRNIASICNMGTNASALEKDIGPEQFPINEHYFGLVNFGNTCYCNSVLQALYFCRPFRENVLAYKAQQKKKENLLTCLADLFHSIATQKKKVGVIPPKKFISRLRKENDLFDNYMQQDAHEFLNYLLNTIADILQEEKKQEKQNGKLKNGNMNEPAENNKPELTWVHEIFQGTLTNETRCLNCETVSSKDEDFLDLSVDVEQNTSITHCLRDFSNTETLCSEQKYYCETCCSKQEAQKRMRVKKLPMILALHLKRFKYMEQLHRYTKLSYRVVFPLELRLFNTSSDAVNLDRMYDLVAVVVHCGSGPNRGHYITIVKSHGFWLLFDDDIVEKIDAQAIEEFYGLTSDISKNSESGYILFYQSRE
Method in brief: as §1

USP47 = molecular target: T2, USP47 (UniProt Q96K76)
T2 sequence (whole entry): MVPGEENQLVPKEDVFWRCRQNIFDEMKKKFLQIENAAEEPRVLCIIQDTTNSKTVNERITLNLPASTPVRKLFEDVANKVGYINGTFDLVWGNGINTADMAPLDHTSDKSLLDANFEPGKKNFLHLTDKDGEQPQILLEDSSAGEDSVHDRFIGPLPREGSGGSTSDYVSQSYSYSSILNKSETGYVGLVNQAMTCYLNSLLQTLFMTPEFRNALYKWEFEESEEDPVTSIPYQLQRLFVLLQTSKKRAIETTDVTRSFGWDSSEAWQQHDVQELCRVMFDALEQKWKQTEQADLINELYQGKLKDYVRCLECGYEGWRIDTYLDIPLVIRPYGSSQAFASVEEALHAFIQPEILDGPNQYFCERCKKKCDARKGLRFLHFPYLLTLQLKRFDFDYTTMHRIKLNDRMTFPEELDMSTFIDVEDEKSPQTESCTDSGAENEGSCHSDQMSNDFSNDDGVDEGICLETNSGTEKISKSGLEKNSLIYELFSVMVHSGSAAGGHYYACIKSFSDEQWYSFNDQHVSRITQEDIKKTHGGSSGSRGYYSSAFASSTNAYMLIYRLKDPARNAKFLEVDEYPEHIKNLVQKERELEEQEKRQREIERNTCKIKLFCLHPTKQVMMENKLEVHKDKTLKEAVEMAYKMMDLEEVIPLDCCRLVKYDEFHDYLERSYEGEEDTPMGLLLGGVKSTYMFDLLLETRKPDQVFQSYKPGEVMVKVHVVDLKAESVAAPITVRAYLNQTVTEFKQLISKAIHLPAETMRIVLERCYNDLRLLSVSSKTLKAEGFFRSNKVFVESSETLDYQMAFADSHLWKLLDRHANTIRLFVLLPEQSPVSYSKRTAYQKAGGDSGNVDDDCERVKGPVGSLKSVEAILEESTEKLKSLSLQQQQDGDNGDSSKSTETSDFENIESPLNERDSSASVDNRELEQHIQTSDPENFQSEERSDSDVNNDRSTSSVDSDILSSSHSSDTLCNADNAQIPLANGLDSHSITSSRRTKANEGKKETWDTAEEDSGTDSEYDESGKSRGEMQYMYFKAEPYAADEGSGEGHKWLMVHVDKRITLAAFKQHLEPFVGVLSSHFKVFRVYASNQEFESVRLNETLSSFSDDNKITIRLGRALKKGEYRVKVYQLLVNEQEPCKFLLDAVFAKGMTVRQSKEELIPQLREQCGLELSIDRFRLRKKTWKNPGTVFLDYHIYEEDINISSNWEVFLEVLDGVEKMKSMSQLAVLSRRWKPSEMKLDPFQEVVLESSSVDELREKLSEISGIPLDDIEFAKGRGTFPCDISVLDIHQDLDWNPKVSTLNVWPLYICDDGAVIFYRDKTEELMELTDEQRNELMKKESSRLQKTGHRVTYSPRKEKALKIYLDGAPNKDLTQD
Method in brief: as §1

USP48 = molecular target: T3, USP48 (UniProt Q86UV5)
T3 sequence (whole entry): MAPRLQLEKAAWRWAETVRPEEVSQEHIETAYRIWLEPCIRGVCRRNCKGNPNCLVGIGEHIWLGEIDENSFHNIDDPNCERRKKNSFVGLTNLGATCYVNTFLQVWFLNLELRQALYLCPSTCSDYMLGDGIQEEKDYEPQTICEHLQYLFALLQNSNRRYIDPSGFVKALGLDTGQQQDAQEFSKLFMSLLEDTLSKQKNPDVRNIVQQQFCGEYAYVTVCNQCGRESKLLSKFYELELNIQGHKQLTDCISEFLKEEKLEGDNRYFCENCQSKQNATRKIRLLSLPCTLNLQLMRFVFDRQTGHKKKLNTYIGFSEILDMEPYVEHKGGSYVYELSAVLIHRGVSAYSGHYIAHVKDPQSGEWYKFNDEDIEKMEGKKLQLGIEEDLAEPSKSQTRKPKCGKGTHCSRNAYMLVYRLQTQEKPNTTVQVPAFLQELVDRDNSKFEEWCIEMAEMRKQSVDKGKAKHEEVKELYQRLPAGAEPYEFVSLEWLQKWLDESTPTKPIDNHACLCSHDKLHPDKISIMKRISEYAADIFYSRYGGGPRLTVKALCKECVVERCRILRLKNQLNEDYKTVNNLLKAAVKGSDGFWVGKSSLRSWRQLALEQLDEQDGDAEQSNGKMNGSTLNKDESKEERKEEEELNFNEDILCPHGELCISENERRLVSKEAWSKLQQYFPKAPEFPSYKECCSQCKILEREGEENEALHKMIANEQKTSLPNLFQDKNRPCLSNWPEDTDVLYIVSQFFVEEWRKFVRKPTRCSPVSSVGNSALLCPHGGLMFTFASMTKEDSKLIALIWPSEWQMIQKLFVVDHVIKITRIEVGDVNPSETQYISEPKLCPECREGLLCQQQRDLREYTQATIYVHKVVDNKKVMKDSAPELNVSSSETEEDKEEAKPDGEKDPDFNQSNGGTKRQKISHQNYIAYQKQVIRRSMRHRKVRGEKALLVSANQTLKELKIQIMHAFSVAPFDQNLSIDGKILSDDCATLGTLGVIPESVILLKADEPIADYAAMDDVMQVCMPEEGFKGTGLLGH
Method in brief: as §1

USP5 = molecular target: T4, USP5 (UniProt P45974)
T4 sequence (whole entry): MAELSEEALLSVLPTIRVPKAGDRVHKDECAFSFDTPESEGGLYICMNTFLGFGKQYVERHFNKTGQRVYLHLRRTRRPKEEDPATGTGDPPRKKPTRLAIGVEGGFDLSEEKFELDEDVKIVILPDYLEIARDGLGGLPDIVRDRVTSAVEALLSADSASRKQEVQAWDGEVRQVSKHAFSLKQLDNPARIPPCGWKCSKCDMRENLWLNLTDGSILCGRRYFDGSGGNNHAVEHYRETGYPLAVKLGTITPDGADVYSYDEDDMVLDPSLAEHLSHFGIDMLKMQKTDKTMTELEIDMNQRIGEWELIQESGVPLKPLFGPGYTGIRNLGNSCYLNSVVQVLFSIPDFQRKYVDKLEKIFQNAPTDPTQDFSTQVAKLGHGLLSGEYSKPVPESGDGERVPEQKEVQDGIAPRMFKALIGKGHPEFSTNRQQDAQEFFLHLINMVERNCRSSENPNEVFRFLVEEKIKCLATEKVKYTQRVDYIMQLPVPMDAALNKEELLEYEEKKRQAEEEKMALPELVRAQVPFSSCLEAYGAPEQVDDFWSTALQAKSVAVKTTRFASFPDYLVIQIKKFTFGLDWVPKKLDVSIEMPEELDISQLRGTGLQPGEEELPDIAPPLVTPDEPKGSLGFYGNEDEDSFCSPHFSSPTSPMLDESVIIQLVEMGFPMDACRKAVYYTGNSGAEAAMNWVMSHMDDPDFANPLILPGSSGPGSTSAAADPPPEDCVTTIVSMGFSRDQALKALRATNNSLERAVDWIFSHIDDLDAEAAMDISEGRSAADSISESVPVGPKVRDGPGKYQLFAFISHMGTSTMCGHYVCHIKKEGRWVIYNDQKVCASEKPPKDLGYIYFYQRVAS
Method in brief: as §1

USP54 = USP54 (UniProt Q70EL1)
USP54, sequence (Q70EL1 whole entry): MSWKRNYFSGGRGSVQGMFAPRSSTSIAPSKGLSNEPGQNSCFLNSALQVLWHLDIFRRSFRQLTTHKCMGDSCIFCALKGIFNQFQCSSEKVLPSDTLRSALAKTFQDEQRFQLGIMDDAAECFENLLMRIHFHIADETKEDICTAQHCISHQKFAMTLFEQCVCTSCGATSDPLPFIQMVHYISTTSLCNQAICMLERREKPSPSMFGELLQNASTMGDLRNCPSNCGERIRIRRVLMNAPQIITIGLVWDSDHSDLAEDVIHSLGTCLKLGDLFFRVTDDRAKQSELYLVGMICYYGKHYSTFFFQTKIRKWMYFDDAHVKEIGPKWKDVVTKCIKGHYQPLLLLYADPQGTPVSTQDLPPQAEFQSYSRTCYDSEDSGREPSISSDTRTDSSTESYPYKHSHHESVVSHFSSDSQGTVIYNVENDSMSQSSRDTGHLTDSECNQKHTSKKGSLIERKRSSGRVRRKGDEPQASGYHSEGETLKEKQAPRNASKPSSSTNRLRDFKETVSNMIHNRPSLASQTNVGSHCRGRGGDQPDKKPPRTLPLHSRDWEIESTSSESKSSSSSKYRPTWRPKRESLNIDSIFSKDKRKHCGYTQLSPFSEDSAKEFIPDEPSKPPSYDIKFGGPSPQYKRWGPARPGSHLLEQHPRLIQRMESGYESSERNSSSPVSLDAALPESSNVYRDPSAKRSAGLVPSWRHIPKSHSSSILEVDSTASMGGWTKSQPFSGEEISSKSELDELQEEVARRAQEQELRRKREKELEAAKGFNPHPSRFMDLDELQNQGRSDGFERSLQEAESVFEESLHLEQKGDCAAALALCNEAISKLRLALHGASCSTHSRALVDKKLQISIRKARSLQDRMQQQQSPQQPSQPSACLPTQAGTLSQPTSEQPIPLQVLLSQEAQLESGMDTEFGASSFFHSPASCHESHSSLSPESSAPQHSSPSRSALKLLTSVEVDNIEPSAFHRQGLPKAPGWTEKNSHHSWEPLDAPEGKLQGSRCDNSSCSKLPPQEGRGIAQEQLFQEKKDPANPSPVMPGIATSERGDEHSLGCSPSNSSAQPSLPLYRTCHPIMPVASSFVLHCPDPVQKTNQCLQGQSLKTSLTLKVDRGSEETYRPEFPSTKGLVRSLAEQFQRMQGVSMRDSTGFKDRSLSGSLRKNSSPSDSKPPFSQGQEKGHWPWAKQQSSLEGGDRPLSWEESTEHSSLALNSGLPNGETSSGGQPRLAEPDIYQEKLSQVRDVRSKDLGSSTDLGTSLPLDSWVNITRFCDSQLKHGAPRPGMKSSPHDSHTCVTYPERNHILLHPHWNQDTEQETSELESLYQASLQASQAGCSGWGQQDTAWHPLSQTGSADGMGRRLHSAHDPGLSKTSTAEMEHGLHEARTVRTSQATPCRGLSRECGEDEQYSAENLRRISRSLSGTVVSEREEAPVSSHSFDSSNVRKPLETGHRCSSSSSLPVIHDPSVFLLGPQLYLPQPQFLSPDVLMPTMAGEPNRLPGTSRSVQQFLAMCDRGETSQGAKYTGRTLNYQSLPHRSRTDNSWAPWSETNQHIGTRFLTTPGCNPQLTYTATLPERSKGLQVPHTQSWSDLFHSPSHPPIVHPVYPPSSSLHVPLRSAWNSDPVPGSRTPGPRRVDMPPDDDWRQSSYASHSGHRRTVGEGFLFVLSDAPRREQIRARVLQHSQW
Method in brief: as §1

USP7 = USP7 (UniProt Q93009)
USP7, sequence (Q93009 whole entry, looked up): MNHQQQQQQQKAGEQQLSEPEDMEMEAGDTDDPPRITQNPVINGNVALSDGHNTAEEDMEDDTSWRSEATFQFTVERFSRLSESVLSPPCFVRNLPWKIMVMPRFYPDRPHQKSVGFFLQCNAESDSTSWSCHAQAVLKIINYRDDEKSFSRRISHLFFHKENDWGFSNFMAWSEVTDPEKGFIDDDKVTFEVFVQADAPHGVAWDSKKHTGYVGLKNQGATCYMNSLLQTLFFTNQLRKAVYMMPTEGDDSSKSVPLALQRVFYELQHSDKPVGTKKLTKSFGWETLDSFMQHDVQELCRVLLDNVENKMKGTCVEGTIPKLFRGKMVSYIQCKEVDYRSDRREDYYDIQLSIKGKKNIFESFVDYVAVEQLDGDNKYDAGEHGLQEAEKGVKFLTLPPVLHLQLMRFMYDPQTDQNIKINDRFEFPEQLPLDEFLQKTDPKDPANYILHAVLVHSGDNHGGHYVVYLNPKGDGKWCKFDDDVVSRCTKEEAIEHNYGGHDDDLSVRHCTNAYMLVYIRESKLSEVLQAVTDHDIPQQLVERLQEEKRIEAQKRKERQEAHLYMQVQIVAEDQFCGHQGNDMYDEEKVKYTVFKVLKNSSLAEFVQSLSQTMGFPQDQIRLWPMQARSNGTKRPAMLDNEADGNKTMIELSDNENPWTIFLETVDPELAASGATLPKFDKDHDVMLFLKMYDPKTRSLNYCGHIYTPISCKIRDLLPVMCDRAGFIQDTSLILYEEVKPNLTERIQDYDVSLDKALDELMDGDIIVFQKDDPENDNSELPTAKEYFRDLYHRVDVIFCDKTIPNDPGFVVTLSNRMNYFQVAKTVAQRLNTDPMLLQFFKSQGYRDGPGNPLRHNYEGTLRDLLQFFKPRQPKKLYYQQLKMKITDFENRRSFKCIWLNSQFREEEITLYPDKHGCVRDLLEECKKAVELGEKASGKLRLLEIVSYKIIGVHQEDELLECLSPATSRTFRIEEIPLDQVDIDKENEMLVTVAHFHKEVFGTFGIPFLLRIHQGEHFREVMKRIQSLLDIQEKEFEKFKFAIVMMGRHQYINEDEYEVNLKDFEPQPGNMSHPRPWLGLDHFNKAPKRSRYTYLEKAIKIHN
Method in brief: as §1

USP8 = molecular target: T5, USP8 (UniProt P40818)
T5 sequence (whole entry): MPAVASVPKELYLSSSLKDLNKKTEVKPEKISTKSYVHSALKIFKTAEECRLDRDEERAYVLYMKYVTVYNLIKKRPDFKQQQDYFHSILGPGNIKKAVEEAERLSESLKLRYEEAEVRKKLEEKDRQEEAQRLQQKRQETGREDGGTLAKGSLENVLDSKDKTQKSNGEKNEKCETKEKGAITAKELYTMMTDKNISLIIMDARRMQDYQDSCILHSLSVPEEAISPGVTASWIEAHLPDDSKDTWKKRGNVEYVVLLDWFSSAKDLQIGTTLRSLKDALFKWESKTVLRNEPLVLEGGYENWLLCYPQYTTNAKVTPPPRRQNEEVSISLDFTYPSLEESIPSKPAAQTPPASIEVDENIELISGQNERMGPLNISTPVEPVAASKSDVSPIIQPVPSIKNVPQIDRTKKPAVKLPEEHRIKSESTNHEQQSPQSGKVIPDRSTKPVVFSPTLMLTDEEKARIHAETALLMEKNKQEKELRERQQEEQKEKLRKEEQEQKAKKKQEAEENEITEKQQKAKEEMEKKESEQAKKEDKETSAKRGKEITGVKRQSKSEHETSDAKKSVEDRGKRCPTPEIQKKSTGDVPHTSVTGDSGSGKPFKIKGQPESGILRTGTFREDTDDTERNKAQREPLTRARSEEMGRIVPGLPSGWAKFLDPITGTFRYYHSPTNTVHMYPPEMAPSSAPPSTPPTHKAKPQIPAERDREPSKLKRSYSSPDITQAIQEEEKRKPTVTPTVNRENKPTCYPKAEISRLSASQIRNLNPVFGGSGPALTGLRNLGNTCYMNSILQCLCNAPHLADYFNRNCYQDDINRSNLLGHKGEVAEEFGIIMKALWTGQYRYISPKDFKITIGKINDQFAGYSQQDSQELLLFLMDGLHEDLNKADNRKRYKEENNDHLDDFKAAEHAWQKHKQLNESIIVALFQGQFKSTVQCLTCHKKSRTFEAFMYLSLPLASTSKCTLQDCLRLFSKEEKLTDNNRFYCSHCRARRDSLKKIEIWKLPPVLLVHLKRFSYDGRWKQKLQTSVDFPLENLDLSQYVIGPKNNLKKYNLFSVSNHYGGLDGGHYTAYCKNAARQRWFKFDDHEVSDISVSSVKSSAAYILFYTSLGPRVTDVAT
Method in brief: as §1

Measured: log2 ratio of Biotin-Ahx-Ub-VS probe labelling

O=C(CCl)Nc1ccc(F)cc1F
inactive: USP42 -0.555 | USP46 -0.0216 | USP47 -0.211 | USP48 -0.0331 | USP5 -0.0493 | USP54 0.615 | USP7 -0.0738 | USP8 -0.257
